Source: PubChem BioAssay
TROY NFkB inh: inhibitors of TROY-dependent NF-kB signaling; Q293 LMP1-TROYcd NF-kB luciferase reporter, 4 h; inhibition, % at 10 µM; 360,000 tested, 0.98% active; AID 1347056;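 active = compounds whose plate-normalised and pattern-corrected inhibition of the luciferase reporter signal at the single screening dose is 50% or more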
PAX8 inh HTS: inhibitors of PAX8 transcriptional activity in RMG-I cells; inhibition, % at 12.6 µM; RMG-I TPO-luciferase reporter, SteadyGlo, 24 h; AID 652154; 360,000 tested, 1.2% active;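 active = mean replicate inhibition at least 60% with every replicate also reaching 60%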;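 note: luciferase light reporting Pax8 driven TPO promoter activity; plate controls were median of neutral control wells for no effect and mitoxantrone controls for full effect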
EBV LMP1 NFkB: Epstein-Barr LMP1 NF-kappaB reporter inhibition; LMP1-induced NF-kappaB luciferase reporter cells, luminescence; inhibition, % at 12.5 µM; 350,000 tested, 0.69% active; AID 504558; in the data active = inhibition above about 41%;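 note: 0% = neutral control wells and 100% = reference inhibitor control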
EWS-Fli inh: EWS/Fli transcriptional activity inhibition; A673 NR0B1-luciferase reporter, viability-normalised; inhibition, % at 12.6 µM; 350,000 tested, 0.67% active; AID 651661;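 active = mean inhibition of at least 50% after viability correction, with every replicate also passing that limit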;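 note: firefly luciferase signal divided by Alamar Blue viability fluorescence both relative to DMSO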
LGR2 inh: inhibitors of bursicon-induced Drosophila LGR2 receptor cAMP signaling. 380,000 tested, 0.35% active. HEK293 LGR2, CRE-luciferase, bursicon-stimulated, 4 h. inhibition, % at 9.99 µM;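 active = drop in luminescence signal, shown as inhibition above about 50% in the replicate tests, limit read from the data, passing the limit was not always enough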;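 note: agonist challenge used bursicon conditioned medium at about half maximal strength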
TWEAK-Fn14 inh: TWEAK-Fn14 signaling inhibition; TWEAK-stimulated Fn14 reporter cells, luciferase luminescence, 8 h; inhibition, % at 10 µM; AID 1159606; 360,000 tested, 2% active; in the data active = inhibition above about 50%
The depositor's hits bear a star; / = no result given. An excerpt weighted towards active compounds, which were near 3.2% of everything screened.

SMILES	TROY NFkB inh	PAX8 inh HTS	EBV LMP1 NFkB	EWS-Fli inh	LGR2 inh	TWEAK-Fn14 inh
O=C1CN(Cc2ccccc2)C[C@H]2[C@@H](c3ccc(-c4ccccc4)cc3)[C@@H](CO)N12	/	-9	/	1	3	/
O=C(Nc1ccc(F)cc1)N1CC(=O)N2[C@H](CO)[C@H](c3ccc(C#CC4CC4)cc3)[C@H]2C1	/	-13	/	-5	0	/
Cc1cccc(/C=C\c2nc3ccccc3c(=O)[nH]2)c1	-19	-50	-20	26	-8	29
O=C(Nc1ccccc1Cl)c1ccc2c(=O)n3c(nc2c1)CCC3	-9	-92	-3	-41	-28	24
COc1ccc2c(c1)[nH]c1c(N3CCSCC3)ncnc12	63*	20	2	-1	/	48
O=C(CCl)NCc1cc(-c2ccc(Cl)cc2)no1	-4	64*	-11	62*	15	7
CCCNC(=O)N(C)C[C@H]1N[C@@H](CO)[C@@H]1c1ccc(C2=CCCCC2)cc1	/	103*	/	45	3	/
CC1=NN(c2nc(N)nc(/C(C#N)=C/c3ccc([N+](=O)[O-])o3)n2)C(C)(C)C1	-1	-9	0	70*	-26	71*
CCOC(=O)N1CCN(C(=O)c2ccc(NS(C)(=O)=O)cc2)CC1	-2	/	0	-14	5	17
O=C(N[C@H]1C=C[C@H](CC(=O)N2CCOCC2)O[C@@H]1CO)c1ccc2c(c1)OCO2	/	3	/	-11	5	/
C[C@H]1CN([C@@H](C)CO)C(=O)c2cc(-c3cccc(C(=O)N(C)C)c3)cnc2O[C@@H]1CN(C)C	/	/	/	-4	18	/
C[C@@H]1CN([C@H](C)CO)C(=O)c2cc(NC(=O)Nc3ccccc3)ccc2O[C@@H](C)CCCCO[C@@H]1CN(C)C(=O)NC1CCCCC1	/	13	/	-2	5	/
COc1cc([C@H]2[C@@H]3CCCC[C@]3(O)CCN2CC(=O)Nc2ccc(C)cc2)ccc1O	7	45	0	/	/	66*
Cn1c(C=O)c(-c2ccc3cc[nH]c3c2)c2ccccc21	34	-2	-1	-11	-3	66*
O=C(c1ccccc1)N1CC2(C1)[C@H](c1ccccc1)[C@H](CO)N2CC1CC1	/	-9	/	-8	0	/
CC(C)(C)c1ccc(C(=O)NCCOc2ccccc2)cc1	79*	-7	17	64*	62*	89*
O=C1c2cccc3cc([N+](=O)[O-])cc(c23)C(=O)N1CCN1CCCC1	-27	90*	74*	69*	32	-43
CCOc1ccc(NC(=O)CCc2nnc3ccc(N4CCC5(CC4)OCCO5)nn23)cc1	-3	-3	48*	-3	-2	9
Cc1ccc(/C(N)=N/OC(=O)c2ccc(C)cc2Cl)cc1	75*	-197	10	28	59*	85*
CCCC#Cc1ccc2c(c1)O[C@H](CN(C)Cc1ccccc1)[C@H](C)CN([C@H](C)CO)S2(=O)=O	/	54	/	14	17	/
COc1ccc(Cc2nnc(N/N=C/c3ccc(Br)cc3)[nH]c2=O)cc1OC	14	-10	-4	8	11	-13
NC(=O)c1cc2ccncc2c2ccccc12	58*	-26	35	3	22	-15
CC(C)(C)c1ccc(-c2cc(N)n[nH]2)cc1	43	-8	13	63*	/	47
CCOc1ccc(N(CC(=O)NC2CC3CCC2C3)S(=O)(=O)c2ccc(C)cc2)cc1 (configuration not stated)	-1	9	6	/	12	-13
COc1ccc(S(=O)(=O)Nc2ccc3c(c2)C(=O)N([C@H](C)CO)C[C@H](C)[C@H](CN(C)Cc2ccc(C(F)(F)F)cc2)OCCCC[C@@H](C)O3)cc1	/	47	/	1	2	/
SMILES	TROY NFkB inh	PAX8 inh HTS	EBV LMP1 NFkB	EWS-Fli inh	LGR2 inh	TWEAK-Fn14 inh
CN(C)c1ccc(/C=C/C(=O)c2ccc(O)cc2)cc1	-37	-99	-12	-54	-69	-16
Cc1ccccc1Oc1nc2c(C)cccn2c(=O)c1/C=C(\C#N)C(=O)Nc1c(C)n(C)n(-c2ccccc2)c1=O	44	-5	14	18	4	52*
O=[N+]([O-])CC(c1ccccc1)c1c[nH]c2ccccc12 (configuration not stated)	5	31	/	37	6	2
COc1ccc(C#Cc2ccc3c(c2)c(=O)c2ccccc2n3C)cc1	-17	-11	-10	40	-18	-44
C[C@H]1CN([C@@H](C)CO)C(=O)CCCn2nncc2CO[C@H]1CN(C)Cc1ccc(C(F)(F)F)cc1	/	/	/	6	15	/
O=S(=O)(Nc1c(F)cccc1F)c1ccc(Cl)nc1	86*	-4	6	-2	-5	10
O=C(CN1C(=O)CSc2ccc(S(=O)(=O)N3CCOCC3)cc21)NCCc1ccccc1	-1	/	2	-6	4	97*
Cc1nnc(N/N=C/c2ccc([N+](=O)[O-])cc2)n1N	55*	-13	1	3	1	-12
O=C(Cc1cccc2ccccc12)Nc1ccc(-c2cc3ccccc3oc2=O)cc1	58*	/	55*	/	/	-12
C[C@@H]1CN([C@H](C)CO)C(=O)c2cccc(NC(=O)CCCCCC(=O)Nc3ccccc3N)c2O[C@@H]1CN(C)S(=O)(=O)c1cn(C)cn1	/	2	/	-4	-2	/
Cc1noc(C)c1S(=O)(=O)Nc1ccc2c(c1)C(=O)N([C@H](C)CO)C[C@H](C)[C@H](CN(C)C(=O)Nc1ccc(C(F)(F)F)cc1)OCCCC[C@H](C)O2	/	68*	/	0	-6	/
Cc1ccc(-n2ncc3c(NNC(=O)c4ccco4)ncnc32)cc1Cl	19	-47	3	-9	1	50*
O=C(c1cccc(F)c1)N1CC2(C1)[C@H](c1ccccc1)[C@H](CO)N2C(=O)C1CCOCC1	/	/	/	-3	-2	/
CN1C(=O)c2cc(NC(=O)c3cccc(Cl)c3)ccc2OC[C@H]2O[C@H](CC(=O)NC3CCCCC3)CC[C@@H]21	/	70*	/	0	-6	/
Cc1ccc(C2=NN(C(=O)CN3CCN(C4CCS(=O)(=O)C4)CC3)C(c3ccco3)C2)cc1 (configuration not stated)	66*	34	35	-1	-34	71*
COc1ccc(C(C)(C)C)cc1NC(=O)CNc1cccc2ccccc12	40	-2	1	/	-7	58*
O=C(c1cccnc1)N1CCCCN2[C@@H](CO)[C@@H](c3ccc(C#Cc4ccccc4)cc3)[C@@H]2C1	/	-20	/	2	/	/
O=C(N[C@H]1C=C[C@H](CC(=O)N2CCC(Cc3ccccc3)CC2)O[C@H]1CO)c1cnccn1	/	/	/	/	-8	/
COc1ccc(/C=C2\CC/C(=C\c3ccc(OC)c(OC)c3)C2=O)cc1OC	22	9	3	-23	-4	56*
NC(=S)n1[nH]c(-c2ccc([N+](=O)[O-])cc2)c(N=Nc2ccc(Cl)cc2)c1=O	53*	/	32	/	/	54*
O=[N+]([O-])c1ccc(O)c(/C=N/Nc2ccccn2)c1	16	71*	47*	20	24	-26
